Shown are actives, neighbours in structure and some others; about 1.2% of the full set was active somewhere.
TNFa cytotox: cytotoxicity in TNFa-stimulated HUVEC, primary screen, cytotoxicity control for VCAM1 expression modulator project, imaging, Hoechst nuclei count | HUVEC TNFalpha-stimulated, Hoechst cell count | cell count reduction, % at 2 µM | 93,000 compounds, 0.17% hits;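 active = cell count reduction exceeding the screen mean by over 5 SD, scaled to untreated wells per plate, cut at about 78% in these data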;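 note: cells counted after 24 h of TNF alpha exposure following the 1 h pretreatment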
F-actin modifier: modifiers of F-actin cytoskeleton organization, primary screen, imaging, HUVEC, phalloidin staining, high-content imaging; inhibition, % at 2 µM; AID 836, 2007; 91,000 compounds, 0.18% hits; HUVEC TNFa F-actin phalloidin imaging;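 active = inhibition above the batch mean plus 3 SD and confirmed as a hit by visual image inspection, cut at about 30% in these data, passing the limit was not always enough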
E-sel TNF inh: E-selectin induction blockers in HUVEC – imaging, immunofluorescence, high content, primary screen. 120,000 compounds, 0.71% hits. HUVEC TNFa-induced E-selectin immunofluorescence. inhibition, % at 2 µM. AID 1246, 2008;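 active = inhibition above the batch mean plus 3 SD, and confirmed as a hit on visual image review, cut at about 43% in these data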;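 note: 0% = TNF-stimulated DMSO wells and 100% = unstimulated control wells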
VCAM1 TNFa inh: inhibitors of TNFa-induced VCAM1 expression, primary screen, imaging, HUVEC, TNFa stimulus, immunofluorescence | HUVEC TNFa-induced VCAM-1 immunofluorescence, high-content imaging | inhibition, % at 2 µM | 95,000 compounds, 0.48% hits;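 active = inhibition above the batch mean plus 3 SD, with images confirmed as a hit by eye, cut at about 37% in these data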;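 note: 0% = TNF-stimulated DMSO wells and 100% = unstimulated control wells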
* = called active by the depositor; / = no result shown.

SMILES	TNFa cytotox	F-actin modifier	E-sel TNF inh	VCAM1 TNFa inh
COc1ccc(NC(=O)/C(Cl)=C(/Cl)S(=O)(=O)Cc2ccc(C)cc2)cn1	30	-24	72*	51*
Cc1nc(NC(=O)c2ccccc2[N+](=O)[O-])sc1C(=O)N(C)C	/	/	13	/
O=C(CN1CCN(c2ccccc2F)CC1)c1c[nH]c2ccccc12	12	-1	53*	8
COc1ccccc1OCCn1cc(C(=O)c2ccco2)c2ccccc21	10	72*	65*	4
O=C(/C=C/c1ccc(F)cc1)NC(=S)Nc1ccccc1C(=O)NC1CCCCC1	25	/	54*	-14
CCC1=NC(c2ccccc2Cl)N(O)C1(C)C (configuration not stated)	70	-9	10	59*
CCc1ccc(NC(=O)CCn2c(=O)oc3ccccc32)cc1	100*	/	/	/
Nc1c(C(=O)NC2CCCC2)c2nc3ccccc3nc2n1/N=C/c1ccco1	-12	2	-3	5
Nc1c(C(=O)NC2CCCC2)c2nc3ccccc3nc2n1N	-4	47*	/	9
C=CCNC(=S)NNC(=O)COc1cccc(Cl)c1	/	14	-5	-14
Cc1ccc(-c2c[n+](Cc3ccc(Cl)c(Cl)c3)c3n2CCC3)cc1	/	/	6	/
O=S(=O)(c1cccs1)N1CCN(CC(O)COC2CCCc3ccccc32)CC1 (configuration not stated)	-2	-23	18	-3
COc1ccccc1N(Cc1ccccc1)S(=O)(=O)c1cccc(C(=O)Nc2ccc(C(C)=O)cc2)c1	/	/	65*	/
CCOC(=O)CSc1nc(N)cc(=O)[nH]1	-8	25	77*	-10
COc1cc(C(=O)N(CCc2ccccc2)C2=CC3CCC(C2)N3C)cc(OC)c1OC (configuration not stated)	-22	2	4	7
COc1cc(C(=O)N2CCN(c3cc(Cl)ccc3Cl)CC2)cc(OC)c1OC	70	6	/	58*
O=C(C1CCN(S(=O)(=O)N2CCOCC2)CC1)N1CCN(Cc2ccc3c(c2)OCO3)CC1	-8	-36	15	2
CCc1ccc2c(Cl)c(C(=O)N/N=C/c3c[nH]c4ccccc34)sc2c1	4	-5	-42	3
O=S(=O)(NC(=NCCc1ccc(Cl)cc1)c1ccccc1Cl)c1cccs1	/	/	-26	/
COc1ccc(S(=O)(=O)N2CCCC2C(=O)Nc2ccc(C)cc2)cc1 (configuration not stated)	6	1	-9	97*
Cc1ccccc1OCC(=O)Nc1ccc2c(c1)COC2=O	-33	36*	-35	-2
O=C1CC(N2CCN(Cc3ccc4c(c3)OCO4)CC2)C(=O)N1Cc1ccc(N2CCCC2=O)cc1 (configuration not stated)	92*	32	/	80*
CC(Oc1cc(Cl)ccc1Cl)C(=O)N/N=C\c1ccnn1C (configuration not stated)	/	/	-7	/
O=[N+]([O-])c1ccc(Oc2cccc(F)c2)c2ccncc12	-6	11	9	9
CC(C)c1ncc(C(O)c2cccc3ccccc23)n1C (configuration not stated)	14	-3	-20	-5
SMILES	TNFa cytotox	F-actin modifier	E-sel TNF inh	VCAM1 TNFa inh
Cn1cc(Br)c(C(=O)NNC(=O)Nc2ccccc2C(F)(F)F)n1	/	/	18	/
Cn1c(SCc2ccc(Br)cc2)nnc1-c1ccncc1	-16	1	73*	-1
O=C(CCSc1ccc(Cl)cc1)N1CCN(c2ncccn2)CC1	-8	28	/	-5
Cc1cccc2nc(CSc3nc4cc([N+](=O)[O-])ccc4s3)cn12	/	/	-9	/
O=C1CC(N(Cc2cccs2)C(=O)Nc2ccccc2)C(=O)N1c1ccc(Cl)cc1 (configuration not stated)	/	/	70*	/
CCSc1ccc2cc(OC)ccc2[n+]1CC	/	/	0	/
Cn1nc(-c2ccc(N3CCN(CCO)CC3)c([N+](=O)[O-])c2)c2ccccc2c1=O	/	/	7	/
Cc1ccc(-c2cc(C(F)F)n3ncc(C(=O)N4CCN(c5cccc(C)c5C)CC4)c3n2)cc1	-10	-3	6	2
O=C(O)c1cc2nc3c(c(C(F)(F)F)n2n1)CCc1ccccc1-3	74	-41	/	85*
CCOc1ccc(S(=O)(=O)Nc2ccccn2)c2ccccc12	-26	4	-5	6
CC1CCCN(c2nc3ccsc3c(=O)s2)C1 (configuration not stated)	91*	-21	4	92*
Cc1ccc(CCNC(=O)C2CCCN(S(=O)(=O)c3c(C)noc3/C=C/N(C)C)C2)cc1 (configuration not stated)	-20	4	55*	0
O=C1c2cccnc2C(Nc2ccc(Br)cc2Br)N1Cc1cccs1 (configuration not stated)	/	/	13	/
CSc1nnc2n(-c3ccccc3)c(=O)c3c4c(sc3n12)CCC4	77	-11	-17	58*
COc1ccc(CNC(=O)c2ccc(NC(=O)CC3SC(N4CCCCC4)=NC3=O)cc2)cc1 (configuration not stated)	-1	-31	77*	-2
O=c1ccc2ccc(OCc3nnc(-c4ccccc4Br)o3)cc2o1	-4	19	73*	-8

Source: PubChem
